Screening results deposited in PubChem by National Center for Advancing Translational Sciences (NCATS).
In the library only some 2.3% were active in any assay of this set; here they are far more common.
Giardia killer – kills Giardia lamblia. Giardia lamblia trophozoite viability. activity change, % at 7.66 µM, hits read low. hit rate 0.15% among 340,000; in the data active = activity change below about -80%; inconclusive = between about -30% and that limit;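 also: parasites exposed to compound for two days anaerobically before the ATP read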
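Giardia trophozoites, 100 cells per well, were exposed to compounds for 48 hrs at 37 deg C under anaerobic conditions; viability was then read as ATP content by bioluminescence after 15-30 min at room temperature.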
mIDH1 inhibitor – blocks human mutant IDH1 R132H enzyme. O75874. IDH1-R132H enzyme, NADPH consumption, diaphorase/resazurin fluorescence. Potency, µM (doses to about 76.6 µM), hits mostly inhibitors. hit rate 0.093% among 390,000; also: nearly all actives have a fitted effect of over 65% in size
Target sequence (O75874 whole entry R132H, stated change not applied): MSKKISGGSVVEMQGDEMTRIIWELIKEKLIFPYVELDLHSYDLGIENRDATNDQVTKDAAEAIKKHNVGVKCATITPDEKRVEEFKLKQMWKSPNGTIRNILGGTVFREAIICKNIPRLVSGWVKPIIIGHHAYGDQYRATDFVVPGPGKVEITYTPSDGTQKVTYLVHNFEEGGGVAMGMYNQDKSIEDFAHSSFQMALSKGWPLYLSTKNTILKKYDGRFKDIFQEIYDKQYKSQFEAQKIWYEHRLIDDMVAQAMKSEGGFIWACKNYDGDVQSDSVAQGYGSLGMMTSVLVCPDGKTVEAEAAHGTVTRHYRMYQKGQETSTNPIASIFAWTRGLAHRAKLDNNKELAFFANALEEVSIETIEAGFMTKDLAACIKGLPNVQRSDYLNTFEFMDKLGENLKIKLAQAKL
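IDH1-R132H (0.5 ug/mL) preincubated 30 min with compound, then NADPH (0.016 mM) and alpha-KG (2 mM) added; 80 min at RT, pH 7.5. Remaining NADPH coupled via diaphorase/resazurin to fluorescence (540/590 nm); concentration-response curves normalized to no-enzyme control.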
Anesthetic bind – binds horse apoferritin like a general anesthetic | Potency, µM (highest dose often 77.5 µM), usual class: inhibitors | apoferritin/1-aminoanthracene competitive binding, fluorescence | hit rate 0.074% among 350,000 | P02791; also: nearly all actives have a fitted effect of over 20% in size
Target sequence (P02791 2-175 limits assumed): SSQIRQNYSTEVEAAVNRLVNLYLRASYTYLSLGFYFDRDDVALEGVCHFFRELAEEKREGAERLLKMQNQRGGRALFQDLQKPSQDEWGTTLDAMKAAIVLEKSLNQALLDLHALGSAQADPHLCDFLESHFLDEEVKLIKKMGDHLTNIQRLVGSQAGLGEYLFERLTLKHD
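Horse-spleen apoferritin (10 uM) was mixed with 50% saturated 1-aminoanthracene in PBS, exposed to compounds for 10 min at room temperature, and read for fluorescence (ex 380 nm, em 535 nm). Competitive displacement was fitted with a four-parameter Hill equation.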
A549 viability – A549 cytotoxicity, counter-screen for Nrf2 inhibitors; AID 504648; A549 ARE-Fluc cells, CellTiter-Fluor viability, 18-24 h; Potency, µM (series often up to 46 µM), hits mostly inhibitors; hit rate 0.16% among 390,000
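A549 ARE_Fluc cells in 5% FBS OPTI-MEM were exposed to compounds in concentration-response for 18-24 h at 37 deg C. Viability was read by CellTiter-Fluor fluorescence (Ex 405/Em 525) after 30 min, before the luciferase read.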
Nrf2 ARE act – Nrf2 pathway activation; AREc32 ARE-luciferase reporter (MCF7-derived line), luminescence, 24 h; Potency, µM (series often up to 46.1 µM), usual class: activators; hit rate 0.31% among 410,000; also: nearly all actives have a fitted effect of over 65% in size
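ARE-driven firefly luciferase activity in AREc32 cells measured after a 24 hr compound exposure at 37 deg C, using Steady-Glo reagent and a 30 min room-temperature hold.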
Nrf2 inh – blocks Nrf2 signaling; A549 ARE-Fluc reporter, luciferase luminescence, 18-24 h; Potency, µM (top dose mostly 46 µM), most hits filed as inhibitors; hit rate 2.1% among 360,000; also: nearly all actives have a fitted effect of over 60% in size
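Cells were seeded and rested 2 h, then exposed to compounds for 18-24 h. CellTiter-Fluor was read first as a viability measure. BugLite was added 15 min before the final luminescent read of ARE-luciferase activity in A549 cells.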
A number is an active result; . = inactive; ? = inconclusive; / = not tested or not shown; ! = not active in a repeat; [ ] = remark or other dose. Unless noted, calls follow the shape of the dose curve; as a rule, active = well fitted curve in the direction sought with a large enough effect; inconclusive = small, poorly fitted or top-dose-only effect, or another doubt; inactive = no such curve, though single readings can be large; an effect the other way counts as inactive or inconclusive.

SMILES	Giardia killer	mIDH1 inhibitor	Anesthetic bind	A549 viability	Nrf2 ARE act	Nrf2 inh
Cc1ccc(NC2=C(Cl)C(=O)OC2OC(=O)c2ccccc2)c(C)c1 (configuration not stated)	.	.	.	.	?	.
Cc1ccc(S(=O)(=O)N[C@H]2COC(=O)[C@@H](Cc3ccccc3)NC(=O)[C@@H](C)COC(=O)C/C=C\[C@@H]2C)cc1	/	/	.[15.3 µM]	/	/	/
CC(=O)Oc1cccc(C)c1	/	/	.	/	/	/
C[C@H]1CN([C@@H](C)CO)C(=O)CCCn2nncc2CO[C@H]1CN(C)S(=O)(=O)c1ccc2c(c1)OCCCO2	/	.	/	/	.	/
CC(=O)c1c(C(C)=O)c(C)n(-c2nc(-c3ccc(Br)cc3)c(C)s2)c1C	.	.	.	?	.	25.9µM
COC(=O)N/N=C/c1cccc([N+](=O)[O-])c1	.	.	.	.	.	.
COc1ccc(-n2c(=S)[nH]c3cc(C(=O)Nc4ccc(C)c(F)c4)ccc3c2=O)c(OC)c1	.	.	?	.	.	23µM
Cc1ccc(NC(=O)COCc2cc(-c3cccs3)on2)cc1Cl	/	.	.	.	7.1µM	?
COc1cc2c(cc1OC)C(COc1cccc(C(F)(F)F)c1)N(C(=O)c1ccc(S(=O)(=O)N3CCCC3)cc1)CC2 (configuration not stated)	/	.	.	.	.	/
CC(=O)c1ccc(-c2cc(C3C4C=CCC(C)C4C(=O)N3Cc3ccccc3)ccc2F)cc1 (configuration not stated)	.	/	.	.	/	?
COc1ccc(CC(=O)Nc2ccc3nc(Nc4cccc(Cl)c4)cc(C)c3c2)cc1	/	.	.	?	.	26µM
COC(=O)c1cc(OC)c(OC)cc1NC(=O)c1ccco1	.	.	.	?	.	.
CC(=O)N1CCCc2cc(S(=O)(=O)N3CCCC(C(=O)NCc4ccc(C)cc4)C3)ccc21 (configuration not stated)	.	.	?	.	.	5.8µM
CCN(Cc1ccccc1)C(=O)Cn1c(=O)cc(C)c2c(C)nn(-c3cccc(F)c3)c21	/	.	.	.	.	21µM
O=C(Nc1cccc2cccnc12)c1ccccc1	.	/	/	.	/	?
OC(c1ccccc1)(c1ccccc1)C1CCN(C(=S)NCCc2ccccc2)CC1	.	.	.	?	.	23µM
Cc1cccn2c(=O)c3cc(C(=O)NCCN4CCOCC4)c(=N)n(CCN4CCOCC4)c3nc12	.	.	.	.	.	.
CC[N+](CC)(CC)CCOc1ccc(/C=C/c2ccccc2)cc1	.	.	?	.	.	14.6µM
COc1ccc(C(=O)Nc2ccc(Cc3ccncc3)cc2)cc1Br	.	.	.	?	.	18µM
CCOc1ccccc1CNCc1c(C(=O)O)n(Cc2ccc(F)cc2)c2cc(C)ccc12	/	?	.	18.4µM	.	?
c1nc(NCc2ccc3c(c2)OCO3)c2cc(-c3ccc4c(c3)OCCO4)ccc2n1	.	/	/	.	.	23µM
Cc1cccc(NC(=O)c2cc(-c3ccc4c(c3)OCCO4)on2)c1	/	.	.	.	.	?
CCCCNC(=O)/C(=C\c1ccc([N+](=O)[O-])o1)NC(=O)c1ccccc1	-101	.	.	.	.	?
Cc1ccc(C(=O)c2cn(CC(=O)Nc3ccc(C)cc3Cl)c3nc(C)ccc3c2=O)cc1	/	.	.	.	.	.
COc1cc(OC)cc(-c2c(-c3cccs3)c3cc(-c4cnc(N)nc4)ccc3n2C)c1	.	.	/	.	.	20.6µM
SMILES	Giardia killer	mIDH1 inhibitor	Anesthetic bind	A549 viability	Nrf2 ARE act	Nrf2 inh
COc1ccc(-c2cc(NC=O)c3ncc(-c4cccc(C(=O)NCCN(C)C)c4)n3c2)c(OC)c1	/	/	/	/	.	/
O=C(Nc1ccc(N2CCN(C(=O)c3cccs3)CC2)cc1)c1ccc([N+](=O)[O-])o1	/	/	.	/	/	/
COc1ccc(-c2noc(CSc3nc(N)c(-c4ccccc4)c(=O)[nH]3)n2)cc1OC	.	.	.	.	.	.
Cc1ccc(S(=O)(=O)CCC(=O)N(CCCN2CCOCC2)c2nc3ccccc3s2)cc1	.	.	/	.	13µM	?
CCC(C)Sc1ccc(-c2nc3cnccn3c2NC2CCCCC2)cc1 (configuration not stated)	.	.	/	.	.	23µM
OC(COc1ccccc1)CSc1ncn[nH]1 (configuration not stated)	.	.	.	.	.	/
O=Nc1c(-c2c(O)[nH]c3cc(Br)ccc23)[nH]c2ccccc12	.	.	?	21µM	.	10µM
CN1CCN(c2oc(COc3ccc(-c4ccccc4)cc3)nc2C#N)CC1	.	.	.	?	.	16.4µM
Cc1ccc(C(=O)Nc2ccc(S(=O)(=O)N(Cc3ccccc3)c3ccccc3)cc2)cc1	/	.	.	.	.	?
C=CC(=O)Nc1cccc(Oc2ccnc(Nc3ccc(N4CCN(C)CC4)cc3)n2)c1	.	.	/	1.6µM	.	?
Cc1ccc(CN=c2c([N+](=O)[O-])nn(-c3cccc(Cl)c3)n2O)cc1	?	.	?	.	.	?
CCCCOc1ccc(CNC(=O)c2cnc3sc(N4CCOCC4)nn3c2=O)cc1	/	.	4.5µM	.	.	?
COc1ccc(CCN2C(=O)c3ccccc3C2c2nnnn2-c2c(C)cccc2C)cc1OC (configuration not stated)	/	/	/	/	.	/
CC(C)(C)C1CCc2c(sc(N)c2C(N)=O)C1 (configuration not stated)	.	.	?	.	.	.
COc1ccccc1-c1noc(CSc2nc3ccc(C)cc3[nH]2)n1	/	.	.	.	.	?
CSc1ccc(C(=O)C2CCCN(C(=O)CCc3c(C)nn(C)c3C)C2)cc1 (configuration not stated)	.	.	/	.	.	9.2µM
CC(C)(C)c1ccc(C(=O)NCC(=O)OC(C(=O)Nc2cc(C(F)(F)F)ccc2Cl)c2ccccc2)cc1 (configuration not stated)	/	/	/	.	/	?
CN(C)Cc1c(C(=O)N/N=C/c2cccc(OCc3c(F)cccc3Cl)c2)nnn1-c1nonc1N	.	.	.	.	.	3.7µM
COc1ccc(-c2nc3c(c(=O)[nH]c(=O)n3Cc3ccccc3)n2Cc2ccccc2)cc1	.	.	.	.	.	15µM
O=C(C1CCN(c2ncnc3c2nc2n3CCCCC2)CC1)N1CCN(c2ccc(F)cc2)CC1	.	.	.	.	.	18µM!
Cc1ccc(Nc2c([N+](=O)[O-])ccc3nonc23)c(C)c1	.	.	.	.	.	.
O=C(O)c1ccccc1OS(=O)(=O)O	/	/	.	/	/	/
COc1ccc(C2Nc3ccccc3C(=O)N2Cc2ccncc2)cc1COc1ccc(NC(C)=O)cc1 (configuration not stated)	/	/	/	.	/	.
Cc1cccc(OCC(=O)Nc2nnc(-c3ccco3)s2)c1	.	.	.	.	.	?
O=C(/C=C/Nc1ccc(F)c(F)c1)c1cccs1	.	.	.	.	8.9µM	?
